According to the supplement of paper PMC12494721:
Counter-ions that a name gives are not always drawn.

What was measured:
Conditions in all cases: incubation time: 27 h, anaerobic, 37 °C;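 for the amine columns active = adjusted P below 0.05 in both replicates with a change the same way and a mean fold change under 0.8 or over 1.25; inactive = the rest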
[1] = test system: Clostridium sporogenes DSM 1664; assay: growth (OD595) fold change vs plate DMSO controls (fold change (ratio)); higher = more growth
Summary of the method: (§1)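 Shaken 96-well cultures in mGAM, grown anaerobically for 27 h at 37 °C, were read at 595 nm. OD came from blank-subtracted readings, corrected for background with 20 µM compound solutions in water and scaled by a calibration factor of 5. Growth is the fold change versus the plate's median DMSO control. Values average 2 biological replicates, and any fold change above 1.5 is NA.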

[2] = test system: Escherichia coli IAI1; assay: as above
Summary of the method: as §1

[3] = test system: Klebsiella aerogenes DSM 30053; assay: as above
Summary of the method: as §1

[4] = test system: Ruminococcus gnavus DSM 108212; assay: as above
Summary of the method: as §1

[5] = test system: Klebsiella aerogenes DSM 30053; assay: fold change of Histamine concentration vs plate DMSO controls (fold change (ratio)); higher = more amine produced, active = hit call of the paper (significant change in both replicates, either direction)
Summary of the method: (§2)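 Using LC–triple-quadrupole MS with dynamic MRM, amines were quantified against external calibration curves and corrected for drift within each batch. Samples were whole anaerobic mGAM cultures of four gut strains, grown 27 h at 37 °C from OD 0.1 before 1:1 dilution, extracted with cold acetonitrile/methanol containing 0.1% formic acid and centrifuged. Compounds were present at 20 µM final (sweeteners at 50 µM final). The numbers are fold changes versus plate DMSO controls, each the mean of 2 biological replicates.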

[6] = test system: Clostridium sporogenes DSM 1664; assay: fold change of Tryptamine concentration vs plate DMSO controls (fold change (ratio)); higher = more amine produced, active = hit call of the paper (significant change in both replicates, either direction)
Summary of the method: as §2

[7] = test system: Ruminococcus gnavus DSM 108212; assay: as above
Summary of the method: as §2

[8] = test system: Escherichia coli IAI1; assay: fold change of Putrescine concentration vs plate DMSO controls (fold change (ratio)); higher = more amine produced, active = hit call of the paper (significant change in both replicates, either direction)
Summary of the method: as §2

[9] = test system: Klebsiella aerogenes DSM 30053; assay: as above
Summary of the method: as §2

[10] = test system: Escherichia coli IAI1; assay: fold change of Cadaverine concentration vs plate DMSO controls (fold change (ratio)); higher = more amine produced, active = hit call of the paper (significant change in both replicates, either direction)
Summary of the method: as §2

[11] = test system: Klebsiella aerogenes DSM 30053; assay: as above
Summary of the method: as §2

[12] = test system: Ruminococcus gnavus DSM 108212; assay: fold change of 2-Phenylethylamine concentration vs plate DMSO controls (fold change (ratio)); higher = more amine produced, active = hit call of the paper (significant change in both replicates, either direction)
Summary of the method: as §2

Compound | growth [1] | growth [2] | growth [3] | growth [4] | fold change of Histamine concentration [5] | fold change of Tryptamine concentration [6] | fold change of Tryptamine concentration [7] | fold change of Putrescine concentration [8] | fold change of Putrescine concentration [9] | fold change of Cadaverine concentration [10] | fold change of Cadaverine concentration [11] | fold change of 2-Phenylethylamine concentration [12]
c1ccc([C@H]2CN3CCSC3=N2)cc1 [Levamisole hydrochloride] (20 µM) | 1 | 0.988 | 0.966 | 1 | 1.07 (inactive) | 0.986 (inactive) | 0.908 (inactive) | 0.967 (inactive) | 1.02 (inactive) | 1.01 (inactive) | 0.994 (inactive) | 0.961 (inactive)
O=C(NC(Cc1cc(=O)[nH]c2ccccc12)C(=O)O)c1ccc(Cl)cc1 (stereo unspecified) [Rebamipide] (20 µM) | 0.925 | 1.01 | 0.964 | 0.957 | 0.934 (inactive) | 1.06 (inactive) | 1.28 (active) | 1.07 (inactive) | 0.965 (inactive) | 0.957 (inactive) | 1 (inactive) | 1.52 (active)
CC1(C)S[C@@H]2[C@H](NC(=O)[C@H](NC(=O)N3CCNC3=O)c3ccccc3)C(=O)N2[C@H]1C(=O)O [Azlocillin sodium salt] (20 µM) | 0 | 0.726 | 1.16 | 0 | 0.875 (inactive) | 0.0279 (active) | 0.0374 (active) | 0.965 (inactive) | 1.07 (inactive) | 1.87 (active) | 1.02 (inactive) | 0.0385 (active)
CCCN(CCC)C(=O)C(CCC(=O)O)NC(=O)c1ccccc1 (stereo unspecified) [Proglumide] (20 µM) | 0.898 | 1.36 | 1.01 | 0.78 | 0.906 (inactive) | 1.44 (active) | 1.06 (inactive) | 1.31 (active) | 0.919 (inactive) | 0.929 (inactive) | 1.01 (inactive) | 1.11 (inactive)
COc1cc2/c(=N/c3ccc(Br)cc3F)nc[nH]c2cc1OCC1CCN(C)CC1 [Vandetanib] (20 µM) | 1.15 | 1.07 | 1.06 | 0.995 | 1.01 (inactive) | 1.04 (inactive) | 1.11 (inactive) | 0.989 (inactive) | 0.907 (inactive) | 0.992 (inactive) | 1.1 (inactive) | 1.14 (inactive)
CC(=O)O[C@H]1C(=O)[C@@]2(C)[C@H]([C@H](OC(=O)c3ccccc3)[C@]3(O)C[C@H](OC(=O)[C@H](O)[C@@H](NC(=O)c4ccccc4)c4ccccc4)C(C)=C1C3(C)C)[C@]1(OC(C)=O)CO[C@@H]1C[C@@H]2O [Paclitaxel] (20 µM) | 1.04 | 1.03 | 1.05 | 0.944 | 0.885 (inactive) | 0.975 (inactive) | 1.08 (inactive) | 1.04 (inactive) | 0.969 (inactive) | 1.03 (inactive) | 1.03 (inactive) | 1.07 (inactive)
CNC(=C[N+](=O)[O-])NCCSCc1ccc(CN(C)C)o1 [Ranitidine hydrochloride] (20 µM) | 1.07 | 1.01 | 1.07 | 1.47 | 0.953 (inactive) | 1.05 (inactive) | 0.99 (inactive) | 0.996 (inactive) | 1.01 (inactive) | 1.03 (inactive) | 1.02 (inactive) | 0.984 (inactive)
NC12CC3CC(CC(C3)C1)C2 [Adamantamine fumarate] (20 µM) | 0.99 | 1.02 | 0.991 | 0.942 | 0.988 (inactive) | 0.971 (inactive) | 1.09 (inactive) | 0.924 (inactive) | 0.993 (inactive) | 1.03 (inactive) | 1.09 (inactive) | 1.23 (inactive)
CO[C@@H]1[C@@H](O[C@@H]2O[C@H](C)[C@@H](O[C@H]3C[C@@](C)(O)[C@@H](OC(=O)CC(C)C)[C@H](C)O3)[C@H](N(C)C)[C@H]2O)[C@@H](CC=O)C[C@@H](C)[C@@H](O)/C=C/C=C/C[C@@H](C)OC(=O)C[C@H]1OC(C)=O [Josamycin] (20 µM) | 0.00305 | 0.881 | 0.953 | 0.124 | 0.572 (inactive) | 0.0546 (active) | 0.135 (active) | 0.708 (inactive) | 1.08 (inactive) | 1.34 (active) | 1.06 (inactive) | 0.116 (active)
Cc1onc(-c2ccccc2)c1-c1ccc(S(N)(=O)=O)cc1 [Valdecoxib] (20 µM) | 0.979 | 0.98 | 0.973 | 0.87 | 1.08 (inactive) | 0.955 (inactive) | 0.961 (inactive) | 1.07 (inactive) | 0.983 (inactive) | 1.03 (inactive) | 0.972 (inactive) | 0.92 (inactive)
CC1COc2ccccc2N1C(=O)C(Cl)Cl (stereo unspecified) (20 µM) | 0.957 | 1.02 | 1.02 | 0.965 | 1.02 (inactive) | 1.02 (inactive) | 1.06 (inactive) | 0.986 (inactive) | 0.941 (inactive) | 1.04 (inactive) | 1.05 (inactive) | 1.11 (inactive)
O=C(c1ccc(OCCN2CCCCC2)cc1)c1c(-c2ccc(O)cc2)sc2cc(O)ccc12 [Raloxifene hydrochloride] (20 µM) | 1.19 | 1.08 | 1.04 | 1.2 | 0.986 (inactive) | 0.932 (inactive) | 0.941 (inactive) | 0.976 (inactive) | 1.03 (inactive) | 1.01 (inactive) | 1.01 (inactive) | 0.917 (inactive)
Cc1cc(C(C)(C)C)cc(C)c1CC1=NCCN1 [Xylometazoline hydrochloride] (20 µM) | 0.986 | 1.01 | 1.01 | 1.1 | 0.982 (inactive) | 1.01 (inactive) | 1.01 (inactive) | 0.986 (inactive) | 0.966 (inactive) | 0.968 (inactive) | 1 (inactive) | 0.998 (inactive)
C[C@H]1C[C@@H]2[C@H]([C@@H](O)C[C@@]3(C)[C@H]2CC[C@]3(O)C(=O)CO)[C@@]2(C)C=CC(=O)C=C12 [Methylprednisolone, 6-alpha] (20 µM) | 0.939 | 0.956 | 1.01 | 0.836 | 0.992 (inactive) | 1.03 (inactive) | 1.01 (inactive) | 0.991 (inactive) | 1.05 (inactive) | 1.03 (inactive) | 1.04 (inactive) | 1.03 (inactive)
CC[C@H]1OC(=O)[C@H](C)[C@@H](O[C@H]2C[C@@](C)(OC)[C@@H](O)[C@H](C)O2)[C@H](C)[C@@H](O[C@@H]2O[C@H](C)C[C@H](N(C)C)[C@H]2O)[C@](C)(O)C[C@@H](C)[C@@H]2N[C@@H](COCCOC)O[C@H]([C@H]2C)[C@]1(C)O [Dirithromycin] (20 µM) | 0.228 | 0.961 | 0.964 | 0.419 | 0.987 (inactive) | 0.0683 (active) | 0.134 (active) | 0.956 (inactive) | 0.991 (inactive) | 0.998 (inactive) | 1.01 (inactive) | 0.146 (active)
CCn1cc(C(=O)O)c(=O)c2cc(F)c(N3CCNCC3)nc21 [Enoxacin] (20 µM) | 0.0582 | 0.0418 | 0.246 | 1.01 | 0.228 (active) | 0.0679 (active) | 0.892 (inactive) | 0.878 (inactive) | 1.19 (inactive) | 0.269 (active) | 0.961 (inactive) | 0.905 (inactive)
CCOC(N)=O [Urethane] (20 µM) | 0.952 | 1.05 | 1.04 | 1.08 | 1.03 (inactive) | 0.944 (inactive) | 0.961 (inactive) | 1.02 (inactive) | 1.05 (inactive) | 1.03 (inactive) | 1.03 (inactive) | 0.926 (inactive)
CN1CCN(C(c2ccccc2)c2ccc(Cl)cc2)CC1 (stereo unspecified) [Chlorcyclizine hydrochloride] (20 µM) | 1.15 | 1.16 | 0.997 | 0.999 | 1.09 (inactive) | 0.979 (inactive) | 0.89 (inactive) | 1.14 (inactive) | 1 (inactive) | 0.889 (inactive) | 0.981 (inactive) | 0.919 (inactive)
COc1ccc(C[C@@H]2c3cc(OC)c(OC)cc3CC[N@+]2(C)CCC(=O)OCCCCCOC(=O)CC[N@@+]2(C)CCc3cc(OC)c(OC)cc3[C@H]2Cc2ccc(OC)c(OC)c2)cc1OC [Cisatracurium besylate] (20 µM) | 1.4 | 1.01 | 1.05 | 1.01 | 0.758 (inactive) | 1.05 (inactive) | 1.03 (inactive) | 0.918 (inactive) | 0.929 (inactive) | 0.944 (inactive) | 1.07 (inactive) | 1.01 (inactive)
NC(=O)[C@@H]1CCCN1C(=O)[C@H](Cc1c[nH]cn1)NC(=O)[C@@H]1CCC(=O)N1 [Thyrotropin-Releasing Hormone] (20 µM) | 0.956 | 0.979 | 1.02 | 0.996 | 0.966 (inactive) | 0.998 (inactive) | 1 (inactive) | 1.02 (inactive) | 1 (inactive) | 0.999 (inactive) | 1 (inactive) | 0.998 (inactive)
CO[C@@]1(NC(=O)C(C(=O)O)c2ccc(O)cc2)C(=O)N2C(C(=O)O)=C(CSc3nnnn3C)CO[C@@H]21 (stereo partly specified) [Moxalactam disodium salt] (20 µM) | 0 | 0.0889 | 1.02 | 0.0817 | 0.893 (inactive) | 0.0273 (active) | 0.06 (active) | 1.5 (inactive) | 1.02 (inactive) | 2 (active) | 1.02 (inactive) | 0.0586 (active)
CCC(NC(C)C)C(O)c1ccc(O)c2[nH]c(=O)ccc12 (stereo unspecified) [Procaterol hydrochloride] (20 µM) | 1.07 | 1.02 | 1.03 | 1.02 | 1.01 (inactive) | 1.02 (inactive) | 1.1 (inactive) | 0.978 (inactive) | 0.949 (inactive) | 0.922 (inactive) | 1.06 (inactive) | 1.14 (inactive)
Clc1ccc2c(c1)CCc1cccnc1C2=C1CCNCC1 [Desloratadine] (20 µM) | 0.922 | 0.981 | 0.992 | 0.972 | 1.07 (inactive) | 1.11 (inactive) | 0.962 (inactive) | 1 (inactive) | 1.01 (inactive) | 0.976 (inactive) | 0.987 (inactive) | 1.02 (inactive)
